Measured values reported in PubChem BioAssay (NCI).
This is part of a sample that, as a whole, favours compounds with a hit. Of some 83,000 tested, about 20% had one in any assay.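 How to read the values: 0–100, growth inhibition (40 = 60% inhibited); 0, no net growth; -100 to 0, cell death (-40 = 40% of starting cells died; -100 = all dead).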 Unmarked numbers belong to inactive results. The source made the active and inactive calls. The calls were made as follows: active = growth percent below 10; inactive = the rest.

Assays:
Test in all cases: NCI-60 one-dose screen, 48 h (100 = growth as untreated, 0 = no growth, -100 = all killed)
Settings in all cases: 10 µM unless noted
[1] = system: NCI-H23 lung
[2] = system: NCI-H226 lung
[3] = system: NCI-H322M lung
[4] = system: HOP-62 NSCLC
[5] = system: NCI-H460 lung
[6] = system: HOP-92 NSCLC
[7] = system: NCI-H522 lung
[8] = system: A549/ATCC NSCLC
[9] = system: 786-0 renal
[10] = system: COLO 205 colon

Compound | growth [1] | growth [2] | growth [3] | growth [4] | growth [5] | growth [6] | growth [7] | growth [8] | growth [9] | growth [10]
COc1ccc(-c2nc(SC)nc(N3CCOCC3)c2C#N)cc1 | 98.6% | 95.4% | 102% | 88.5% | 109% | 71.2% | 84% | 95.2% | 76.8% | 99%
BrC(Br)(Br)c1cnc2ccccc2n1 | 64.2% | 21.3% | 74.9% | 60% | 8.61% (active) | 7.52% (active) | -61.3% (active) | 34.6% | 67.7% | -86.4% (active)
Cn1c(COC(=O)NCCn2ccnc2)nc2c(N3CCOCC3)nc(-c3ccccc3)nc21 | -74.8% (active) | -53.8% (active) | 33.4% | -40.4% (active) | -72.1% (active) | -75.2% (active) | -54.7% (active) | -36.2% (active) | -89.7% (active) | -57.3% (active)
COc1ccccc1OCC(=O)N1CCCCCC1 | 92.8% | 92.1% | 105% | 104% | 105% | 82.8% | 96% | 92.1% | 117% | 110%
CCC1(CC)NC(=O)c2c(c3ccc(Cl)c(Cl)c3n2C)C1C#N (stereo not given) | 93% | 95.6% | 103% | 81.2% | 98.7% | 62.1% | 86.5% | 88.6% | 94.3% | 80.1%
[O-][n+]1ccccc1CCN(O)CCc1cccc[n+]1[O-] | 97.1% | 85.7% | 96.5% | 94.1% | 115% | 86.8% | 81.5% | 101% | 101% | 104%
CC(=O)c1c[nH]c2ccc(-c3ccnc(Nc4ccc(NC(=O)c5cccc(F)c5)c(CN5CCOCC5)c4)n3)cc12 | -13.2% (active) | -0.697% (active) | -1.47% (active) | 1.97% (active) | -6.06% (active) | -22.8% (active) | 0.424% (active) | 8.56% (active) | 5.7% (active) | -17.8% (active)
CCCCCCCCCCCCCCCC(=O)OC[C@@]1(O)C[C@@]23CC[C@@H]4C(C)(C)[C@H](O)CC[C@@]4(C)[C@@H]2CC[C@H]1C3 | 98% | 99.2% | 114% | 101% | 107% | 113% | 91.2% | 104% | 0.227% (active) | 115%
O=C(OC(OC(=O)c1cc(Cl)cc(Cl)c1)c1cccc2ccccc12)c1ccccc1 (stereo not given) | 93.6% | 98.7% | 101% | 99.5% | 107% | 101% | 80.4% | 92.6% | 101% | 112%
COc1ccc(C(=O)c2cc3c(N)c(C(=O)Nc4cccc(Cl)c4)sc3nc2C)cc1 | 35.1% | 61.9% | 57.2% | 44.9% | 13.1% | 86.9% | -4.67% (active) | 32.3% | 51.6% | -1.48% (active)
NS(=O)(=O)c1cccc(NC(=O)C(=O)C2C(=O)Nc3ccccc32)c1 (stereo not given) | 95.3% | 95.9% | 121% | 90.2% | 106% | 74.6% | 102% | 103% | 114% | 123%
CN1CCN(c2ccc3nc(-c4cc(C(C)(C)C)c(O)c(C(C)(C)C)c4)[nH]c3c2)CC1 | 92.6% | 96% | 81% | 69.8% | 3.88% (active) | 48.6% | 75.5% | 53.4% | 55.4% | -56.7% (active)
COc1ccc(Cn2nc3c(c2-c2cc(OC)c(OC)c(OC)c2)-c2oncc2CC3)cc1 | 79.8% | 106% | 99% | 96.7% | 107% | 78.2% | 12.7% | 95.2% | 85.1% | 99.1%
FC(F)(F)c1cccc(Oc2ccc(Nc3ncnc4ccc(OCCCN5CCOCC5)cc34)cc2Cl)c1 | 76.1% | 84.7% | 37.5% | 62.3% | 14.2% | 41.5% | 35.1% | 49.4% | 44.6% | 47%
CC(=O)N1c2ccccc2NC2=C(C(=O)N(C)C2(C)C)C1C (stereo not given) | 50.2% | 91.1% | 73.4% | 61.6% | 21.9% | 37.5% | 18.6% | 80.3% | 80.1% | 14.2%
CC(C)[N+](C)(CCOC(COc1ccccc1)COc1ccccc1)C(C)C | 84.1% | 91.2% | 101% | 98.6% | 106% | 72.2% | 68% | 92.5% | 102% | 67.9%
COc1ccc(C(=O)/C=C/c2cn(Cc3ccc(Cl)cc3)c3ccccc23)cc1 | 87.5% | 55.1% | 79.5% | 58.9% | 11.8% | 77.3% | 26.5% | 57.2% | 26.9% | 62.9%
Cn1ncc2c(Nc3ccccc3Cl)nc(Cl)nc21 | 100% | 88.4% | 87.3% | 98.2% | 114% | 72.8% | 40.5% | 103% | 103% | 127%
COc1ccc(/C=C2\COc3ccc(-c4ccccc4)cc3C2=O)cc1O | 50.5% | 96.2% | 66.7% | -41.9% (active) | 16.7% | -1.71% (active) | 17.8% | 62% | -21.8% (active) | 63.9%
COc1ccc(C(=O)c2cc3c(N)c(C(=O)Nc4cccc(Br)c4C)sc3nc2C)cc1 | 27.4% | 45.6% | 52.6% | 28.8% | 5.88% (active) | 13.6% | -27.4% (active) | 17.4% | 26.2% | -40% (active)
CCCCCCCCCCCCCCCCCCOc1ccccc1N | 87.8% | 97.6% | 81.7% | 90.9% | 47.6% | 78.7% | 3.78% (active) | 25.5% | 25% | 46.3%
CC(=O)O[C@H]1CC[C@@]2(C)[C@@H](CC[C@@H]3[C@@H]2CC[C@@]2(C)[C@H]3CC[C@]2(O)C(C)=O)C1 | 101% | 89.8% | 91.9% | 95.3% | 105% | 101% | 96.8% | 92.1% | 98.1% | 107%
CC(=O)OC1CCC2(C)C(CCC3C4CC=C(C(C)=O)C4(C)OC(=O)CC32)C1 (stereo not given) | 34.7% | 45% | 95.7% | 61% | 78.1% | -21.2% (active) | -81.1% (active) | 59.1% | 64% | 2.72% (active)
O=C(Nc1nc(-c2ccccc2Cl)cs1)c1cc(-c2ccccc2)nc2ccc(Cl)cc12 | 51.3% | 74.3% | 93.8% | 84.6% | 102% | 42.8% | 78.6% | 99.7% | 89.4% | 87.6%
Cc1n[nH]c(C)c1-c1c(C)n[nH]c1C | 8.62% (active) | 56.2% | 28.6% | 34.5% | -35.1% (active) | -3.52% (active) | -8.26% (active) | 11.9% | 6.23% (active) | -21.6% (active)
CCn1ccnc1C(=O)/C=C/c1ccc(CC(=O)Nc2ccc(F)cc2)cc1 | 29.2% | 87.4% | 35.4% | 8.48% (active) | 5.47% (active) | 62.8% | 18.2% | 32.9% | 24.6% | 33.4%
C(=C\c1n(Cc2ccc3ccccc3c2)c(-c2ccccc2)c(-c2ccccc2)[n+]1Cc1ccc2ccccc2c1)/c1ccccc1 | -80.2% (active) | -74.9% (active) | -5.86% (active) | -84.5% (active) | -84.1% (active) | -81.8% (active) | -62.3% (active) | -62.4% (active) | -78.2% (active) | -70.5% (active)
